Assays:
Conditions in all cases: concentration: 1 μM, replicates: in singlicate; n = 1
MEK5 = tested on: T1, MEK5
T1 construct: gene MAP2K5

MEK6 = tested on: T2, MEK6
T2 construct: gene MAP2K6

MELK = tested on: MELK
MERTK = tested on: MERTK
MET = tested on: MET
MINK = tested on: T3, MINK
T3 construct: gene MINK1

MKK7 = tested on: MKK7
MKNK1 = tested on: MKNK1
MKNK2 = tested on: MKNK2
MLCK = tested on: T4, MLCK
T4 construct: gene MYLK3

MLK1 = tested on: T5, MLK1
T5 construct: gene MAP3K9

MLK2 = tested on: MLK2
MLK3 = tested on: MLK3
MRCKA = tested on: MRCKA
MRCKB = tested on: T6, MRCKB
T6 construct: gene CDC42BPB

MST1R = tested on: MST1R
MST1 = tested on: T7, MST1
T7 construct: gene STK4

MST2 = tested on: T8, MST2
T8 construct: gene STK3

MST3 = tested on: T9, MST3
T9 construct: gene STK24

MST4 = tested on: MST4
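Also: KINOMEscan kinase panel screen.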

Compound	%Inh (MEK5) [%]	%Inh (MEK6) [%]	%Inh (MELK) [%]	%Inh (MERTK) [%]	%Inh (MET) [%]	%Inh (MINK) [%]	%Inh (MKK7) [%]	%Inh (MKNK1) [%]	%Inh (MKNK2) [%]	%Inh (MLCK) [%]	%Inh (MLK1) [%]	%Inh (MLK2) [%]	%Inh (MLK3) [%]	%Inh (MRCKA) [%]	%Inh (MRCKB) [%]	%Inh (MST1R) [%]	%Inh (MST1) [%]	%Inh (MST2) [%]	%Inh (MST3) [%]	%Inh (MST4) [%]
COc1ccc(C)c(Nc2ccnc(Nc3ccc(-c4cnc[nH]4)cc3)n2)c1.Cl [GW784041]	99.7	0	34	7	15	44	0	8	0	0	30	12	0	20	5	0	23	38	17	0
COc1ccc(C2=C(Nc3cccc(O)c3)C(=O)NC2=O)cc1 [SB-390766]	17	0	99.4	28	0	0	73	93.5	17	2	0	0	0	0	2	100	7	100	0	0
Cc1ccc(Nc2ccnc(Nc3ccc(C)c(F)c3)n2)cc1O.Cl [GW582868]	92.8	0	0	38	0	0	0	0	7	24	60	0	45	0	0	18	0	9	0	0
Cc1ccccc1CC(=O)N1CCc2cc(-c3cn(C)c4ncnc(N)c34)ccc21 [GSK2603346]	99.9	73	7	46	70	0	0	7	55	6	7	0	18	0	0	46	97	0	46	54
COc1cc(Nc2ccnc3cc(-c4ccncc4)ccc23)cc(OC)c1OC.Cl [GW494610]	99.8	0	18	13	13	95.1	23	28	14	0	2	27	21	0	4	41	9	0	0	0
COC(=O)Nc1nc2ccc(Oc3ccc(NC(=O)Nc4cc(C(F)(F)F)ccc4F)cc3)cc2[nH]1.Cl [GW654607]	94.2	7	0	98.5	88	15	0	73	94.9	0	2	21	1	15	0	61	6	0	6	8
O=C(O)C(F)(F)F.O=c1[nH]ccc2nc(N[C@@H]3CCNC3)nc(Nc3cc(Cl)cc(Cl)c3)c12 [GSK2188764]	100	34	100	51	0	97.6	20	0	14	99.1	95.7	0	88	24	35	11	86	80	85	91.1
COc1cccc(NC(=O)NCCNc2ccnc(Nc3ccc(F)cc3)n2)c1 [GSK1379879]	40	0	0	0	0	2	30	12	7	0	0	0	0	34	3	37	0	15	0	0
CN(C)CCNS(=O)(=O)c1ccc(-c2ccnc3[nH]ccc23)cc1 [GSK977620]	71	100	92.6	72	0	4	6	0	77	18	3	24	0	4	46	27	17	9	0	0
Nc1cccc(-c2ccc3c(N)n[nH]c3c2)c1 [GSK2193613]	64	0	0	0	6	73	0	2	64	95.4	10	100	19	0	0	26	6	17	21	0

Reference: article PMC5540273 (PLoS ONE, 2017)
